Sa ugtP lethal: compounds lethal to S. aureus RN4220 ugtP deletion mutant. OD600 growth, 16 h. AID 1259309. growth inhibition, % (test concentration not listed). 330,000 compounds, 0.54% hits; in the data active means growth inhibition above about 68%;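 further: plate controls were untreated wells for no effect and antibiotic for full effect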
BJeLR viability: BJeLR cell viability loss; inhibition, % (test concentration not listed); BJeLR (HRASV12) viability, CellTiter-Glo ATP luminescence, 48 h; 300,000 compounds, 0.17% hits; in the data active means inhibition above about 50%; inconclusive means no clear call, values can overlap the other calls
CCHFV vOTU inh: blocks the CCHF virus ovarian tumor domain protease. inhibition, % at 11.5 µM. 370,000 compounds, 0.55% hits. CCHFV vOTU protease, Pep-AMC fluorescence; in the data active means inhibition above about 30%; further: 0% = vehicle wells with enzyme and 100% = no enzyme wells
RN4220 kill: S. aureus RN4220 growth inhibition; inhibition, % (no concentration beside the values); 330,000 compounds, 0.33% hits; OD600, 16 h; AID 1259311; in the data active means inhibition above about 85%;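 further: plate controls were untreated cells for no effect and reference antibiotic for full effect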
RecA intein inh: blocks M. tuberculosis RecA intein splicing | P9WHJ3 | cell-free RecA intein splicing, fluorescence | inhibition, % (no concentration beside the values) | 290,000 compounds, 0.75% hits; in the data active means inhibition above about 30%; inconclusive means no clear call, values can overlap the other calls;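 further: 0% = vehicle wells and 100% = reference inhibitor control wells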
Target sequence (P9WHJ3 whole entry, looked up): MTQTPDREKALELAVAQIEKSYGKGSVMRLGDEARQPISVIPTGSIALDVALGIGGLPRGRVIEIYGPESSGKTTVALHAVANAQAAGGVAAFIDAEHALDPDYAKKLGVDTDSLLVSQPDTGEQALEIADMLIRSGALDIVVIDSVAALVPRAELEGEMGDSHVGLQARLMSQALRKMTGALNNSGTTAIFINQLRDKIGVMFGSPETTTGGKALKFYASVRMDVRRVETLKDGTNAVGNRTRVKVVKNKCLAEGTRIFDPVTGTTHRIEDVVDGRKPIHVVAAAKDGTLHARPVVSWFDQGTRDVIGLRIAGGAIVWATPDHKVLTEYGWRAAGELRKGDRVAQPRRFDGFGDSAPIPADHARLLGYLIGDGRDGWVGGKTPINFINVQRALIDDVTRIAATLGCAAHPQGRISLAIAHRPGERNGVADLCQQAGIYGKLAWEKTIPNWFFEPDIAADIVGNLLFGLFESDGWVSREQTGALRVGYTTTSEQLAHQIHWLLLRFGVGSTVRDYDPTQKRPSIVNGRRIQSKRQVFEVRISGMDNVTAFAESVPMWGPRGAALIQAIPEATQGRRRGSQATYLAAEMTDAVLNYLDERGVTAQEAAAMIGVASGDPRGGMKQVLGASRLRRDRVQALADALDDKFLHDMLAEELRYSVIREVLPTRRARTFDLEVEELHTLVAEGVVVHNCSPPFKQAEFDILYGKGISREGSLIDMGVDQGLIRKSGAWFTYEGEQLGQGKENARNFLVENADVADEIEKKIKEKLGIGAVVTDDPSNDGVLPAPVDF
Mtb hypoxia rep: reduces hypoxia-regulated biosensor signal in M. tuberculosis; M. tuberculosis hypoxia-regulated fluorescent reporter, fluorescence; fluorescence inhibition, % (concentration not given with the values); 300,000 compounds, 0.1% hits; AID 1159583; in the data active means fluorescence inhibition mostly above about 23%, no sharp cut-off; inactive means mostly below about 17%
Starred values were filed as active, the others as inactive; ? = inconclusive; / = not tested or not shown. This is a sample that favours compounds with a hit; in the whole collection about 1.6% have one here.

SMILES | Sa ugtP lethal | BJeLR viability | CCHFV vOTU inh | RN4220 kill | RecA intein inh | Mtb hypoxia rep
COc1ccc(C2CC(=O)C=C(c3ccc(OC)c(F)c3)C2)cc1 (configuration not stated) | 23 | / | / | 4 | / | 11
CC1(C)S[C@@H]2[C@H](NC(=O)[C@H](N)c3ccccc3)C(=O)N2[C@H]1C(=O)O | / | 11 | -3 | / | -2 | /
CCc1ccc([C@H]2[C@@H]3C(=O)C[C@@H]4C(=O)N(CC)C(=O)[C@@H]4[C@@H]3CN2S(=O)(=O)c2ccc(C)cc2)cc1 | / | / | 1 | / | / | /
COc1ccc(NC(=O)N(C)CC2Oc3ccc(NC(=O)Nc4ccc5c(c4)OCO5)cc3C(=O)N(C(C)CO)CC2C)cc1 (configuration not stated) | 1 | / | / | 3 | / | 2
O=C(NC(Nc1ncc(S(=O)(=O)c2ccc([N+](=O)[O-])cc2)s1)(C(F)(F)F)C(F)(F)F)c1ccc(Cl)cc1 | / | 70* | 2 | / | 6 | /
O=C(Cc1ccc(-c2ccccc2)cc1)NCc1ccccc1 | -2 | 64* | -14 | -5 | -3 | -4
COc1cc(/C=C/c2ccc3cccc(O)c3n2)cc(OC)c1OC | 2 | 56* | -3 | 0 | 3 | -4
NC(=O)CNC(=O)C1CC2(CC(c3cccc([N+](=O)[O-])c3)=NO2)CN1C(=O)c1ccccc1 (configuration not stated) | -3 | / | / | 1 | / | 0
O=[N+]([O-])c1cc(-c2nnc(Nc3ccc(O)cc3)c3ccccc23)ccc1N1CCOCC1 | / | -1 | 8 | / | 32* | /
O=C1N=NC2=C1c1c3ccccc3c(O)n1CC2 | 7 | -18 | 27 | 7 | 56* | 15
CCCCCc1ccc(OCCOCCn2c[n+](C)c3ccccc32)c(CCCCC)c1 | 101* | 1 | / | 100* | 26 | 25
CCN1C(=O)c2cccc3c(S(=O)(=O)Nc4nc(C)cs4)ccc1c23 | 95* | 5 | / | 28 | -5 | /
Cc1ccc(-n2nc(C)c3c2OC(N)=C(C#N)C3c2ccc(F)cc2)cc1 (configuration not stated) | -12 | -7 | -1 | 4 | 60* | 5
COc1cc(C=Nn2cnnc2-n2nc(C)cc2C)cc([N+](=O)[O-])c1O | 8 | / | / | 5 | / | 1
CCOC(=O)c1cnc2cc(-c3ccc(C)cc3)nn2c1-c1ccccc1 | 20 | 1 | -6 | -1 | -7 | 5
CC(=O)C(Sc1ncnc2c1nnn2-c1ccc(F)cc1)C(=O)N(C)C (configuration not stated) | -1 | -5 | 8 | 8 | 40* | 13
CCCNC(=O)N1C2CCC1C(C(=O)OC)=C(c1ccc(F)cc1F)C2 (configuration not stated) | 5 | / | / | 2 | / | 8
C=CCOc1ccc(/C=C2\C(=N)N3N=C(S(=O)(=O)CC)SC3=NC2=O)cc1OC | 2 | -15 | -1 | 7 | 2 | 48*
COC(=O)C1=C(c2ccccc2OCc2ccccc2)CC2CCC1N2C(=O)NCc1ccc(OC)c(OC)c1 (configuration not stated) | -7 | / | / | -1 | / | -5
Oc1ccc(/C(Cc2ccccn2)=N\Nc2ccccc2)c(O)c1 | / | -2 | 2 | / | 19 | /
Cc1ccc2c(c1)C1C(CO2)C(c2ccccc2)[C@]2(C)C(=O)NCC(=O)N12 (some centres not stated) | -2 | / | / | 5 | / | 11
O=Cc1sc(=O)n(Cc2cccc(C(=O)O)c2)c1Cl | 13 | 5 | -4 | 11 | 54* | 1
COc1cc2c(c(OC)c1OC)-c1ccc(C(=O)O)cc1C(NC(C)=O)CC2 (configuration not stated) | 0 | / | / | 4 | / | 1
CCCS(=O)(=O)N1CCN(Cc2ccc3c(c2)c2ccccc2n3CC)CC1 | -7 | -11 | 12 | 5 | 6 | 41*
O=C1C=C(c2ccc(-c3ccccc3)c(F)c2)CC(c2ccc(F)cc2)C1 (configuration not stated) | 11 | / | / | -7 | / | 7
CC(C)Oc1ccccc1C1CC(=O)Nc2cc3c(cc21)OCCO3 (configuration not stated) | -6 | 64* | 1 | 0 | 2 | 5
CCOC(=O)OC(C)OC(=O)C1N2C(=O)C(NC(=O)C(N)c3ccccc3)C2SC1(C)C (configuration not stated) | 100* | / | / | 101* | / | 2
O=C(CC(Sc1ccc(Br)cc1)C(=O)O)c1ccc(F)cc1 (configuration not stated) | 92* | -7 | 8 | 43 | 1 | 11
CS(=O)(=O)Oc1ccc(Br)c2cccnc12 | 12 | -1 | 10 | 5 | 0 | 6

Screening results (PubChem BioAssay)
